# Source: PubChem BioAssay
# A selection: hits, their analogues and other compounds. The true share with any hit is near 2.9%.
# PI5P4K alpha inh – qHTS for Inhibitors of phosphatidylinositol 5-phosphate 4-kinase (PI5P4K); Phosphatidylinositol 5-phosphate 4-kinase type-2 alpha (Homo sapiens), P48426; PI5P4Kalpha enzyme, ADP-Glo luminescence, 60 min; stronger effect = lower value; max response, %; 330,000 tested, 1.2% active; AID 652105, 2013; active = max response of -50% or lower; inconclusive = between -30% and -50%; inactive = -30% or higher; note: value at the top dose of about 77 µM
#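 Quantitative HTS of the MLSMR library against PI5P4Kalpha with substrate. ATP added last at 5 microM final; room temperature, 60 minutes. Remaining ATP depleted, ADP converted and read as luminescence.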
# Pol iota inh – qHTS for Inhibitors of Polymerase Iota; Pol iota fluorescent replication assay, 10 min; AID 588590, 2011; Potency, µM (highest dose often 115 µM), usual class: inhibitors; 390,000 tested, 1% active; DNA polymerase iota (Homo sapiens), Q9UNA4
#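 Fluorescent replication assay read twice, at 0 min and 10 min after adding 50 nM (final) substrate. Enzyme (10 nM) and compounds were first incubated 15 min at room temperature; enzyme-free buffer wells were negative controls.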
# POLH inh – qHTS for Inhibitors of Polymerase Eta; DNA polymerase eta (Homo sapiens), Q9Y253; recombinant Pol eta, fluorescent DNA replication assay; Potency, µM (titrated, usually from 114 µM), usual class: inhibitors; 390,000 tested, 1.2% active; AID 588591, 2011
#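 Pol eta at 10 nM preincubated with compounds 15 min at room temperature; reaction started with fluorescent substrate (50 nM final) and read kinetically at 0 and 10 min.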
# ALOX12 inh – Primary qHTS assay for inhibitors of human arachidonate 12S-lipoxygenase (ALOX12): Round 2; purified 12hLO, xylenol orange hydroperoxide absorbance; AID 1671190, 2021; 580,000 tested, 1.1% active; Potency, µM (titrated, usually from 108 µM), usual class: inhibitors
# Target sequence (P18054 whole entry, looked up): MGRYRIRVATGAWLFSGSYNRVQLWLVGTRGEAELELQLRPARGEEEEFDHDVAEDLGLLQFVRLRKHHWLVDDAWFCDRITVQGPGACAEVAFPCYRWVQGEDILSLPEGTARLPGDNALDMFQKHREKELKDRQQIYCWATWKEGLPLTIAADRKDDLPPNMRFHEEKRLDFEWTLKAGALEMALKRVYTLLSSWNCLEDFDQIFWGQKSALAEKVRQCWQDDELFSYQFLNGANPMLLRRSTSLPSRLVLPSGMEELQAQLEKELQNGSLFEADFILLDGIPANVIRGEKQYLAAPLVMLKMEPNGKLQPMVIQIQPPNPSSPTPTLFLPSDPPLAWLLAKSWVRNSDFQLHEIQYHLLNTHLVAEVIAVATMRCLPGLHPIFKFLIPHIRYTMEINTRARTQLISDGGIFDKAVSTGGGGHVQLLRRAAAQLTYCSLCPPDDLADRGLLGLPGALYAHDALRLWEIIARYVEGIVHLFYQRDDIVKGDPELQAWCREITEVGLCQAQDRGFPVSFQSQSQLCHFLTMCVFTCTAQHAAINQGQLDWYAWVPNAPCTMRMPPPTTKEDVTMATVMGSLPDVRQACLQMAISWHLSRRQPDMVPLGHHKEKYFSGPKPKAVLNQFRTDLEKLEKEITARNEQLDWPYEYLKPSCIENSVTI
#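 Purified human 12hLO at 150 nM in 25 mM Hepes, 0.01% Triton X-100, pH 7.0, preincubated 15 min at room temperature with compound. Reaction started with 40 uM arachidonic acid, 30 min at room temperature. Hydroperoxide measured by Fe-xylenol orange, 573/405 nm absorbance ratio.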
# Pol kappa inh – qHTS for Inhibitors of Polymerase Kappa; 400,000 tested, 0.53% active; DNA polymerase kappa (Homo sapiens), Q9UBT6; purified Pol kappa, fluorescent DNA synthesis assay, 10 min; Potency, µM (highest dose often 107 µM), most hits filed as inhibitors; AID 588579, 2011
#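 10 nM Pol kappa preincubated 15 min at room temperature with compounds, then reaction started with substrate at 50 nM final. Fluorescence read kinetically at 0 and 10 min; buffer-only wells served as negative control.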
# POLB inh – qHTS Assay for Inhibitors of DNA Polymerase Beta | P06746 | Pol beta primer extension/strand displacement, fluorescence kinetic | Potency, µM (series often up to 114 µM), most hits filed as inhibitors | 340,000 tested, 1.3% active
#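 10 nM enzyme + cpd, 15 min RT; start with substrate 50 nM final; read 0 min and after 10 min RT. Corrected, normalized data; 4-parameter Hill curve fit.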
# Numbers stand for hits; i = inactive; ? = inconclusive; nt = no result shown; ! = a repeat was not active; [ ] = remark or other dose. Unless noted, calls come from the whole dose curve; as a rule, active = well fitted inhibition curve with a large enough effect; inconclusive = small, poorly fitted or top-dose-only effect, or another doubt; inactive = no such curve, though single readings can be large or run the other way.
SMILES,PI5P4K alpha inh,Pol iota inh,POLH inh,ALOX12 inh,Pol kappa inh,POLB inh
Cc1nc2ccccc2cc1C(=O)NCc1ccccc1,i,i,i,i,i,nt
N#CC(C#N)=C1NC2(CCCCC2)Cc2ccccc21,i,i,i,?,i,i
O=C(COc1ccc2ccc(=O)oc2c1)NC1CC1,nt,nt,nt,i,nt,nt
S=c1[nH]nc(NC2CCCCC2)s1,-70,nt,i,?,nt,nt
O=C(OCc1ccccc1)c1c[nH]c2ccccc12,nt,nt,nt,i,nt,nt
COc1ccc(NC(=O)Cc2ccc(OC)c(OC)c2)cn1,nt,nt,nt,i,nt,nt
CCOC(=O)c1sc(N/N=C/c2cc(Br)c(O)c(OC)c2)nc1C,?,?,35µM,i,?,32µM
O=C(CC[C@@H]1CNC(=O)[C@@H]2C[C@H](NCc3ccc(F)cc3)CN12)NCc1ccccc1,nt,nt,nt,i,nt,nt
Cc1nn(-c2ccccc2Cl)c(Cl)c1/C=N/Nc1cccc(C(=O)O)c1,i,i,i,i,i,i
Cc1nn(-c2ccccc2)cc1/C=N/NC(N)=S,i,i,i,?,i,i
O=C(Cc1ccc(Cl)cc1)N1CCN(c2ccccc2O)CC1,nt,nt,nt,32µM,nt,nt
Cc1c(-c2ccccc2)oc2c(C(=O)N3CCCN(Cc4ccc(F)cc4)CC3)cccc2c1=O,nt,nt,nt,i,nt,nt
O=C1C(F)=CC(COC(c2ccccc2)(c2ccccc2)c2ccccc2)OC1n1cc(F)c(=O)[nH]c1=O (centres undefined),?,?,50µM,8.9µM,i,nt
Cc1ccc(Oc2ccc3c(c2)C(=O)N(c2ccc(S(=O)(=O)Nc4nccs4)cc2)C3=O)cc1,nt,?,89µM,i,i,i
Cc1cc(NS(=O)(=O)c2ccc(NC(=O)CSc3nc4sc(C(=O)O)c(C)c4c(=O)[nH]3)cc2)no1,-81,i,i,i,i,i
C/C(=N\NC(=S)Nc1ccccc1C)c1cc2ccccc2o1,i,i,i,20µM,i,i
O=C(CSc1nnc(-c2ccco2)o1)c1ccccc1,nt,i,i,i,i,39.8µM
CCOC(=O)c1sc(NC(=O)C2CCCO2)c(C(=O)OCC)c1C (centres undefined),nt,nt,nt,i,nt,14µM
O=C(NC1CC1)c1nc[nH]c1C(=O)NC1CCCCNC1=O (centres undefined),nt,nt,nt,i,nt,nt
c1ccc(CC(CCNCc2ccco2)c2ccco2)cc1 (centres undefined),nt,nt,nt,i,nt,nt
Cn1c(=O)c2c(nc(NCCc3ccccc3)n2C)n(C)c1=O,nt,nt,nt,i,nt,nt
O=C(NC1CCCCC1)N1CCC(c2nnc3n2CCNC3)CC1,nt,nt,nt,13µM,nt,nt
Cc1ccc(N/N=C(\C#N)C(N)=S)cc1C,-51.4,i,i,2µM,i,i
Cc1ccc2c(c1)C1OCCC1C1N2C(=O)C2C(C(=O)O)C3C=CC21O3 (centres undefined),nt,?,?,i,i,40µM
O=C1c2c(O)cc(O)cc2O[C@H](c2ccc(O)c(O)c2)[C@@H]1O,nt,nt,nt,?,nt,3.5µM
SMILES,PI5P4K alpha inh,Pol iota inh,POLH inh,ALOX12 inh,Pol kappa inh,POLB inh
CCCCn1c(=O)c(CCc2ccccc2)nc2c1c(=O)[nH]c(=O)n2Cc1ccccc1,nt,nt,nt,35µM,nt,nt
Cc1cccc(CSCc2ccc(-c3nc(-c4ccc(Br)cc4)no3)o2)c1,nt,nt,nt,3.5µM,nt,nt
CC1=NN(C(N)=S)C(=O)C1N=Nc1ccccc1 (centres undefined),i,i,i,i,i,i
CCn1cc(C(=O)O)c(=O)c2cc(F)c(N3CCN(C(=S)NC(=O)c4cccc(F)c4)CC3)cc21,i,i,i,i,i,i
CCCn1c(SCC(=O)NC(=O)NCc2ccco2)n[nH]c1=O,nt,nt,nt,nt,nt,14.1µM
CC(C)Oc1ccc(CNC(=S)Nc2ccccc2)cc1Cl,i,i,i,?,i,i
O=C(NCc1ccco1)[C@@H]1CSC2c3ccccc3C(=O)N21 (some centres undefined),?,20µM,14µM,i,?,i
Nc1cc(-c2nn[nH]n2)ccc1F,?,?,11µM,i,?,i
Cc1cccc(N=Nc2c(C)c(C#N)c(O)[nH]c2=O)c1,?,i,i,i,i,i
Cc1cc(C)n2nc(C(=O)OCC(=O)c3ccccc3Cl)nc2n1,i,i,?,i,i,nt
COc1ccc(C2=NOC(C(=O)NCc3ccco3)C2)cc1 (centres undefined),nt,i,i,i,i,i
Cc1ccc(C(=O)c2cccc(C(=O)c3ccc(C)c(C)c3)c2)cc1C,nt,nt,nt,i,nt,nt
COc1cccc(Nc2nc(-c3ccccc3)no2)c1,nt,nt,nt,40µM,nt,nt
O=C(C[n+]1ccc(C(=O)N/N=C/c2ccc(Br)cc2)cc1)c1ccccc1,i,i,?,i,i,i
O=C(c1ccccc1)N1CC2(CCCCN2Cc2cccnc2)Cc2ccccc21 (centres undefined),nt,nt,nt,i[6.33 µM],nt,nt
O=C(C1CC(=O)N(c2ccccc2)C1)N1CCN(c2ccccc2)CC1 (centres undefined),i,i,i,i,i,i
CN(NC(=O)CCCNC(=O)c1ccc(Cl)cc1)c1ccccc1,nt,nt,nt,i,nt,nt
CCc1nc2oc3cc(OC)ccc3c(=O)c2c(=O)n1Cc1ccco1,?,?,i,i,i,25µM
O=C1c2ccccc2C(=O)N1N(c1ccccc1)c1ccccc1,i,i,i,i,i,nt
CN1C(=O)Cc2cc(-c3csc(NC(C)(C)C)n3)ccc21,nt,nt,nt,11.2µM,nt,nt
Cc1nn(-c2cccc(C(F)(F)F)c2)c(Cl)c1/C=N/Nc1cccc(C(=O)O)c1,i,i,i,?,i,56µM
Cc1ccc(Cl)cc1N1CCN(C(=O)CSc2ccsc2[N+](=O)[O-])CC1,?,?,22µM,?,i,20µM
CC(C)c1nn2c(=O)cc(COC(=O)c3ccc(NC(=O)C4CCCCC4)cc3)nc2s1,nt,i,79µM,i,i,i
COc1ccc(C(=O)NCC(c2ccco2)N2CCc3ccccc3C2)cc1 (centres undefined),i,i,i,?,i,nt
Cc1ccnc(NC(=O)c2cc(-c3ccc(C)o3)nc3ccccc23)c1,nt,nt,nt,10µM,nt,nt
Cn1c(SCC(=O)c2ccc3c(c2)Cc2ccccc2-3)nnc1-c1cccc(N)c1,?,i,?,i,i,0.159µM
COc1cc(/C=C2\SC(=S)N(NS(=O)(=O)c3ccccc3)C2=O)ccc1O,-61,32µM,?,?,i,i
COc1cc(CNC(=O)N2CCN(Cc3ccc(Br)s3)CC2)ccc1OC(F)F,nt,nt,nt,i,nt,nt
O=C(NCc1ccc2c(c1)OCO2)c1ccc(C2SCC(=O)N2Cc2ccco2)cc1 (centres undefined),nt,?,79µM,i,i,i
